Our source for the growth inhibition values is PubChem BioAssay (NCI).

“And” between values parts separate entries of the source, which are not always exact repeats. Equal values may be shown once. About 79,000 compounds went through this panel and 15% of them were active in at least one assay; those are over-represented in the sample as a whole. A number with no mark means an inactive call. The source made the active and inactive calls. Cut-off read from the data, not from the text of the source: active = growth inhibition above about 70%; inactive = the rest.

A short description of this assay: NCI Yeast Anticancer Drug Screen. Data for the cln2 rad14 strain (AID 165).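 Note: 0% = growth equal to vehicle treated cultures.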 The note with it: S. cerevisiae cln2 rad14 strain, stronger effect = higher value. As to the method: Growth inhibition of yeast strains with defined genetic alterations is measured as a screen for potential anti-cancer activity. Selected strains with alterations in DNA damage repair or cell cycle control were exposed to compounds and growth inhibition was measured relative to vehicle treated controls. The strain used in this assay is cln2 rad14

[1] abbreviates: at 5.0 µM (retest, dose inferred, filed as 0.5).
Where [2] appears, read: at 50.0 µM (retest, dose inferred, filed as 5.0).

Consider `CCCCCC(=O)c1ccc(O)cc1O`, for which the growth inhibition was 37% under setting [1] and 90% (active) under setting [2].
For `C/C(=N\NC(=S)NNC(=S)N(C)c1ccccc1)c1ccccn1`, the growth inhibition was 29% under setting [1], 99% (active) under setting [2] and 86.3% (active) (at 50.0 µM).
Regarding `CN(N=O)c1ccc(/C=C/c2ccnc3ccccc23)cc1`, the growth inhibition reads like this: under setting [1], -10%; under setting [2], 12%; (at 50.0 µM) 19.6%.
In the case of `Nc1nc(N)c2c(n1)CCC(S(=O)(=O)c1ccc3ccccc3c1)C2` (stereo not given), the growth inhibition by setting is: under setting [1], 5%; under setting [2], 7%; (at 50.0 µM) 6.95%.
As for `O=Nn1c2ccccc2c2ccccc21`, the growth inhibition was 5% under setting [1]; 67% under setting [2]; 3.15% and 40.1% (at 50.0 µM).
On to `C/C(=N\NC(=S)NC1CCCC1)c1ccccn1`, for which the growth inhibition under setting [1] is 41%, the growth inhibition under setting [2] was 100% (active) and the growth inhibition (at 50.0 µM) is 90.3% (active).
Regarding `COc1ccc(N)c2c1C(=O)c1ccccc1C2=O`, the growth inhibition under setting [1] is 62%, the growth inhibition under setting [2] is 71% (active) and the growth inhibition (at 50.0 µM) is 32.5%.
As for `O=C(/C=C/c1cccc(Br)c1)c1ccc(Cl)cc1`, the growth inhibition runs as follows: under setting [1], 46%; under setting [2], 48%.
For `Nc1cc(F)cc2c1-c1ccc(F)cc1C2`, the growth inhibition is 0% under setting [1], 40% under setting [2] and 78.5% (active) (at 50.0 µM).
In the same order, the values of `CCC(NC(C)c1ccccc1)C(=O)c1ccc(OCc2ccccc2)c(OCc2ccccc2)c1` (stereo not given) are -9%, 30% and 0.35%.
For the molecule `S=c1nc(Cl)cc2[nH]c(Cl)cn12`, the growth inhibition reads like this: under setting [1], -57%; under setting [2], -39%; (at 50.0 µM) 76.6% (active).
Consider `Cc1ccc(N=Nc2ccc(O)c(C)c2)cc1`, for which the growth inhibition is 32% under setting [1], 94% (active) under setting [2] and 92.2% (active) (at 50.0 µM).
With `O=[N+]([O-])c1cccc2nc3ccccc3c(NCCc3cccc[n+]3[O-])c12`, the growth inhibition by setting is: under setting [1], 85% (active); under setting [2], 99% (active); (at 50.0 µM) 95.2% (active).
As to `O=Nn1c2ccccc2c2cc([N+](=O)[O-])ccc21`, the growth inhibition is 35% under setting [1], 62% under setting [2] and 72.9% (active) (at 50.0 µM).
